# From ChEMBL document CHEMBL1157539, “Thousands of chemical starting points for antimalarial lead identification” (Nature, 2010)
# Columns and labels:
# Format in all cases: functional
# Plasmodium falciparum [1] = assay: GSK_TCMDC: Inhibition of Plasmodium falciparum 3D7 in whole red blood cells, using parasite LDH activity as an index of growth. Test compounds present at 2uM
# Plasmodium falciparum [2] = assay: GSK_TCMDC: Inhibition of Plasmodium falciparum Dd2 in whole red blood cells, using parasite LDH activity as an index of growth. Test compounds present at 2uM
# HepG2 = assay: GSK_TCMDC: Percent inhibition of human HepG2 cell line. Test compounds present at 10uM.
SMILES,Inhibition (Plasmodium falciparum [1]) [%],Inhibition (Plasmodium falciparum [2]) [%],Inhibition (HepG2) [%]
CCOC(=O)c1cnc2c(OC)cc(OC)c(Cl)c2c1Nc1cccc(C)c1,95,20,0
CC1CCN(CC[C@H]2CCCN2S(=O)(=O)c2cccc(NC(=O)c3ccc(-c4ccc(Cl)cc4)o3)c2)CC1,100,65,45
CC(Cc1ccc(NS(=O)(=O)c2ccc(CC(C)NCCc3cccc(Cl)c3)cc2)cc1)NCCc1cccc(Cl)c1 (stereo unspecified),100,38,12
CC(=O)N(C)c1cccc(C(=O)Nc2ccc(-c3cccc(-c4nc5cccc(C)c5[nH]4)c3)cc2)c1,97,68,86
CCc1ccc(S(=O)(=O)Nc2cccc(CCN3CCC(N4CCCCC4)CC3)c2)cc1,100,20,21
CC(C)(C)c1ccc(S(=O)(=O)Nc2ccccc2Cn2nc(N3CCNCC3)ccc2=O)cc1.O=C(O)C(F)(F)F,98,97,0
COc1ccc2c(O)c(C3CCC(c4ccc(Cl)cc4)CC3)c(C)nc2c1 (stereo unspecified),97,84,2
COc1cc2nc(N3CCC(CNC(=O)c4ccc(NC(=O)c5ccc(Cl)cc5)cc4)CC3)nc(N)c2cc1OC,100,100,98
c1nc(CCNc2nc(Nc3ccc4c(c3)OCO4)nc(NC3CCCC3)n2)c[nH]1,80,0,0
COc1c(C2CCN(CCCCNC(=O)c3ccc(-c4ccc(C#N)cc4)cc3)CC2)ccc2c1C(C)(C)CCC2(C)C,100,86,98
Cl.O=C(Nc1ccc2c(c1)CCN(C1CCC1)CC2)c1ccc(-n2ccnc2)cn1,92,0,8
CCN1CCN(Cc2ccc3nc(-c4cc(C)n(Cc5cc(Cl)ccc5OCc5ccccc5)n4)[nH]c3c2)CC1.Cl,100,97,11
COc1cc(CCNc2nc(NCc3cccc4ccccc34)nc(N3CCC(N)CC3)n2)ccc1O.O=C(O)C(F)(F)F,100,59,16
O=C(Nc1cccc(CN2CCN(C(=O)c3cccc(Cl)c3)CC2)c1)c1ccco1.O=C(O)C(F)(F)F,96,94,7
O=C(c1ccc(Cl)cc1)C1CCCN(C2CCN(CCc3ccccc3)CC2)C1 (stereo unspecified),96,51,37
CCCCCCCN1CCC(CC(=O)Nc2ccnc3ccc(OC)cc23)C(CC)C1 (stereo unspecified),100,75,14
Cc1cc(N[C@@H](Cc2ccccc2)C(=O)NCCOc2ccccc2)nc(Nc2ccccc2)n1.O=C(O)C(F)(F)F,100,63,2
CCC(=O)N[C@@H]1CN[C@@H](C#Cc2cc3c(Nc4ccc(OCc5cccc(F)c5)c(Cl)c4)ncnc3s2)C1,82,0,46
O=C(C=Cc1ccc(F)cc1)N1CCN(S(=O)(=O)c2ccc(Cl)cc2)CC1,91,93,10
Cc1cc(N2CCOCC2)nc2ccc(NC(=O)c3ccc(Cl)c([N+](=O)[O-])c3)cc12,98,15,12
Cc1ccccc1C1CCN(C2CCC(NC(=O)/C=C/c3cc(F)ccc3F)CC2)CC1 (stereo unspecified),85,36,47
Br.CC1(C)NC(N)=NC(=N)N1OCCCOc1cc(Cl)cc(Cl)c1,95,97,62
CCCCC(CC)NC(=O)[C@H]1CNCCN1C(=O)CCCc1ccccc1.O=C(O)C(F)(F)F (stereo partly specified),94,0,5
COc1ccc(C=C2SC(=N)N(c3ccccc3OC)C2=O)cc1,97,95,47

SMILES,Inhibition (Plasmodium falciparum [1]) [%],Inhibition (Plasmodium falciparum [2]) [%],Inhibition (HepG2) [%]
O=C(Cc1c[nH]cn1)Nc1cccc(-c2ccc(-c3nc4cc(C(F)(F)F)ccc4[nH]3)cc2)c1,100,99,10
COc1cc(NC(=O)c2ccc3c(=O)n(Cc4ccccc4)c(=S)[nH]c3c2)cc(OC)c1OC,94,47,6
O=C(O)C(F)(F)F.c1cc(OCCN2CCCC2)ccc1CNC1CCN(CC2CCCCC2)CC1,100,54,15
N#Cc1ccc(Sc2nnc(-c3ccccc3Cl)n2CC2CCCCC2)cc1[N+](=O)[O-],85,34,30
N#Cc1ccc(-c2ccc(C(=O)NCC3CCN(CCN4CCC(c5ccc6c(c5OCC(N)=O)CCCC6)CC4)CC3)cc2)cc1,99,99,56
Cl.O=C(Nc1cccc(-c2nn3ncccc3c2-c2ccnc(Nc3cccnc3)n2)c1)c1c(F)cccc1F,96,70,5
CN1CCc2ccc(NC(=O)Nc3cccc([N+](=O)[O-])c3)cc2C1,87,3,0
CCC[C@@H]([C@@H](CC1CCCCC1)C(=O)N[C@H](C(=O)Nc1ccccn1)[C@H](C)CC)N(O)C=O,96,87,24
COc1cc(C=NNc2ccnc3cc(Cl)ccc23)ccc1O,100,100,15
Cc1ccc(C(NC(=O)C2CCCCC2)c2ccc3cccnc3c2O)cc1 (stereo unspecified),91,59,69
Nc1cc(/C=C/c2ccc([N+](=O)[O-])o2)nc2ccccc12,93,81,100
COc1ccccc1N1CCN(CCCCNC(=O)c2ccc(NC(=O)c3ccc(C(F)(F)F)cc3)cc2)CC1,100,37,25
O=C(Nc1ccc(-c2cccc(-c3nc4ccccc4[nH]3)c2)cc1)Nc1ccsc1,100,90,56
O=C(O)C(F)(F)F.O=c1[nH]ccc2nc(N[C@@H]3CCNC3)nc(Nc3ccc4c(c3)S(=O)(=O)CC4)c12,100,99,0
CS(=O)(=O)CCN(CCS(C)(=O)=O)Cc1ccc(-c2ccc3ncnc(Nc4ccc(OCc5cccc(F)c5)c(Cl)c4)c3c2)o1.Cc1ccc(S(=O)(=O)O)cc1,90,27,0
Cc1cc(=NN=Cc2cccc(Cl)c2)c2ccccc2[nH]1,100,100,22
O=C(NCCCN1CCCCC1)c1ccc(Nc2nccc(Nc3ccc(Oc4ccccc4)cc3)n2)cc1,100,61,30
O=C(O)C(F)(F)F.OCCN1CCN(Cc2cccc(-c3cccc(-c4nc5cc(F)ccc5[nH]4)c3)c2)CC1,100,99,41
COc1ccc(CN2CCC(CNCc3cccc(-c4ccccc4)c3)CC2)cc1.O=C(O)C(F)(F)F,100,92,96
COc1ccc(OCC(O)CN(Cc2ccccc2OC)C(=O)Nc2ccc(Br)cc2)cc1 (stereo unspecified),97,2,8
COc1ccc(NC(=O)/C=C/c2ccccc2Cl)cc1OCCN1CCC(Cc2cc3ccccc3[nH]2)CC1.Cl,92,8,56
CCCNC(=O)C1Cc2c([nH]c3cc(Br)ccc23)C2(CCN(CCc3ccccc3)CC2)N1 (stereo unspecified),92,26,15
Oc1cccc(-c2nc(-c3ccccc3)c(-c3ccc(Oc4ccc(-c5[nH]c(-c6cccc(O)c6)nc5-c5ccccc5)cc4)cc3)[nH]2)c1,91,96,6
